MsrA inh – inhibitors of bovine MsrA | purified bovine MsrA, absorbance read-out | AID 651718 | inhibition, % at 15.5 µM | hit rate 0.75% among 360,000; in the data active = inhibition above about 4.5%;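 also: 0% = vehicle wells with enzyme and 100% = reference inhibitor wells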
PLC-beta3 inh – PLC-beta3 (human) inhibition, primary screen. Q01970. Purified PLC-beta3, fluorogenic substrate, fluorescence. inhibition, % at 12.2 µM. hit rate 0.18% among 370,000; in the data active = inhibition above about 11%;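 also: 0% = median of compound wells on plate and 100% = full blocker control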
PLC-gamma1 inh – blocks human PLC-gamma1 enzyme activity; inhibition, % at 12.2 µM; purified PLC-gamma1, fluorogenic substrate, fluorescence; AID 720700; hit rate 0.84% among 370,000; in the data active = inhibition above about 9.5%
Target sequence (P19174 whole entry, looked up): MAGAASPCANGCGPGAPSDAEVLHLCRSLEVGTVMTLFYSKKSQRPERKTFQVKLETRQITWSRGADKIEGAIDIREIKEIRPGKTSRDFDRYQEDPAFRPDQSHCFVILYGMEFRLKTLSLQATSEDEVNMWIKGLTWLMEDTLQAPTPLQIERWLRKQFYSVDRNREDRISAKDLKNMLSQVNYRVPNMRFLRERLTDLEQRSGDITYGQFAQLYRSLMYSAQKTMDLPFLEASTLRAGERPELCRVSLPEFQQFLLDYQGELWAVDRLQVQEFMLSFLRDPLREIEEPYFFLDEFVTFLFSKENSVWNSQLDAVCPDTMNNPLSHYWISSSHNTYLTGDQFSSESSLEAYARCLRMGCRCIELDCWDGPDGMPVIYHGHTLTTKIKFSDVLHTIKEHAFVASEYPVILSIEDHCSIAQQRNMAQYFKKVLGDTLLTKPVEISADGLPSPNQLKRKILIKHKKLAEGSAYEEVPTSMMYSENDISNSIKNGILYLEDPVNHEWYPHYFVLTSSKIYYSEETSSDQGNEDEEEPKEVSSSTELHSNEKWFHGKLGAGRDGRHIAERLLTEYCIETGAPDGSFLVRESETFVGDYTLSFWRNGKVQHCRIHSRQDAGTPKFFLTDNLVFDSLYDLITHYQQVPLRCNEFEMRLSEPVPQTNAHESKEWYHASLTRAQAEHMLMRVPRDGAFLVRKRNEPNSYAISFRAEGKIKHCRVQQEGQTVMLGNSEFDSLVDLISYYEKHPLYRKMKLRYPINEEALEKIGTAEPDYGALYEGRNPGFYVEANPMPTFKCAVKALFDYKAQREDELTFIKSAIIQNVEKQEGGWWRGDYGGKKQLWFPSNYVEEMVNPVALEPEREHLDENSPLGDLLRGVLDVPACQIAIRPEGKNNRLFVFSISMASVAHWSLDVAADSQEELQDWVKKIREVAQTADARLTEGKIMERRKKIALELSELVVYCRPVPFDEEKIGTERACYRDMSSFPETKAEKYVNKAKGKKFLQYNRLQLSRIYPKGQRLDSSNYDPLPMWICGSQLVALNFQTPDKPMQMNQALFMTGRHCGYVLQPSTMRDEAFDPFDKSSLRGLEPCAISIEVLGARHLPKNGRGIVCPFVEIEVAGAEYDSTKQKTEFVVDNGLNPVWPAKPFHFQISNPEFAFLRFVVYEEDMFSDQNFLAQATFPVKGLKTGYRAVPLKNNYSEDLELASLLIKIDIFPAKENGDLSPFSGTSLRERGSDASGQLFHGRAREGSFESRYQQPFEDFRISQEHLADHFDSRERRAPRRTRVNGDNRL
MsrA act – activates bovine MsrA enzyme. purified bovine MsrA, absorbance read-out. activation, % at 10.6 µM. hit rate 0.3% among 360,000. AID 602163; in the data active = activation above about 7.5%;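 also: 0% = vehicle and 100% = reference activator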
An asterisk follows results filed as active; x = no result shown. Shown are actives, neighbours in structure and some others; about 1.9% of the full set was active somewhere.

SMILES	MsrA inh	PLC-beta3 inh	PLC-gamma1 inh	MsrA act
CCOC(=O)c1cnc2nc(NCc3ccc(OCc4ccccc4)cc3)[nH]n2c1=O	0	-4	6	-3
CC1CCCC(C)N1/N=C/c1cc(Br)c(O)c(Br)c1 (stereo unspecified)	4.6*	-3	-2	x
O=C(c1cccs1)N1C[C@H](O)[C@@H](n2cc(C3CC3)nn2)C[C@@H]1c1ccccc1	1	4	11*	-1
O=[N+]([O-])c1cccc(SSc2cccc([N+](=O)[O-])c2)c1	1	-4	1	17*
Cc1cccc(Cl)c1NC(=O)N(C)c1ccccc1	0	5	12*	x
O=C(NCc1ccccc1)[C@@H]1CCCN1C(=O)[C@H]1CCCN1C(=O)c1cccs1	0	11*	-2	x
CCN(CC)c1ccc(/C=N/n2c(=S)[nH]nc(C)c2=O)cc1	4.7*	-2	5	3
COc1cc(C(=O)N/C(=C\c2cn(C)c3ccccc23)C(=O)NCCCO)cc(OC)c1OC	4.7*	-8	1	-10
CC(C)(C)OC(=O)N(CCc1ccccc1)Cc1cccc(OCc2cccc(NC(=O)c3ccccc3)c2)c1	1	6	9.9*	-2
CCC(=NNc1ccc([N+](=O)[O-])cc1[N+](=O)[O-])c1ccccc1	-1	3	0	-4
Cc1cccc(C2=NN(c3ccccc3)[C@@H](C(=O)N3CCOC3=O)[C@@H]2c2ccc([N+](=O)[O-])cc2)c1	5.5*	-10	-6	-2
O=C(Cn1c(-c2cncs2)nc2ccccc21)N1CCCCC1	x	-2	1	x
Cc1ccc(C(=O)Nc2ccc(Oc3ccc(C(=O)O)c(C(=O)O)c3)cc2)cc1C	1	4	11*	-10
O=C(N[C@H](C(=O)N1CCC[C@H]1C(=O)NC1CCCC1)C1CCCCC1)c1cccs1	0	2	3	x
Cc1ccc(C(=O)N2CCC(Oc3cccnc3)CC2)c(C)c1	x	-1	0	x
O=C(NCCCNc1ccc(C(F)(F)F)cc1[N+](=O)[O-])c1cc(F)c(F)cc1Cl	0	8	2	8.7*
CN1C=C/C(=C\c2cc[n+](C)c3ccccc23)c2ccccc21	48*	-13	-7	5
CC(C)CC(c1nnnn1Cc1cccs1)N1CCN(c2nc3ccccc3s2)CC1 (stereo unspecified)	1	10	9.9*	-5
O=S1(=O)c2cc(Cl)ccc2N2CC[C@H](C2)N1Cc1ccc(Cl)c(Cl)c1	0	-1	-6	x
CCCn1c(SCC(=O)N(C)C2CCCCC2)n[nH]c1=O	0	3	1	-4
CC(C)C(=O)Nc1cccc(NC(=O)c2cc3ccccc3o2)c1	1	1	0	-3
NC(=S)N/N=C/c1ccccc1OC(=O)c1cc2ccccc2oc1=O	4.6*	-163	-89	0
FC(F)(F)Oc1cccc(Cn2ccc3ccc(-c4ccc5ccn(Cc6cccc(OC(F)(F)F)c6)c5c4)cc32)c1	x	-57	-49	x
COc1ccc(N2CSC3=C(C#N)C(c4cccs4)CC(=O)N3C2)cc1 (stereo unspecified)	0	0	9.9*	-3
CCN1CCN(CC(O)COC(C)C)CC1 (stereo unspecified)	-1	-1	0	15*
SMILES	MsrA inh	PLC-beta3 inh	PLC-gamma1 inh	MsrA act
Cc1c(N=Cc2nc3ccccc3n2C)c(=O)n(-c2ccccc2)n1C	5.1*	1	0	-6
Cn1sc2ccccc2c1=O	1	-4	0	7.8*
O=C(N/N=C/c1c(F)cccc1Cl)C1CC1	1	0	1	-3
C[C@H](O)[C@@H]1CN2CCc3ccc(-c4ccc5c(c4)OCO5)cc3[C@@H]2C[C@@H]1N(C)Cc1ccccc1	-1	-3	0	x
O=C(NC1CCCC1)C1CSCCS(=O)(=O)N1Cc1ccc(F)cc1 (stereo unspecified)	x	-1	-1	x
COC(=O)c1sc(=S)n(-c2cc(F)ccc2F)c1N	4.6*	0	4	-3
COCCCNC(=S)N(CCCO)Cc1cc2cc3c(cc2[nH]c1=O)OCO3	2	-63	-38	-2
COC(=O)/C=C1/S/C(=N/N=C/c2ccco2)NC1=O	4.6*	-12	-5	-6
COc1cccc(/C=N/NC(=O)c2ccc3nc[nH]c3c2)c1O	2	-71	-39	-2
CN(CC(=O)Nc1ccc(Cl)cc1)C(=O)CNC(=O)Cc1cccc2ccccc12	0	1	-1	-7
O=C(O)c1cc(O)c2c(c1)[C@@H]([C@H]1c3cc(C(=O)O)cc(O)c3C(=O)c3c(O[C@@H]4O[C@H](CO)[C@@H](O)[C@H](O)[C@H]4O)cccc31)c1cccc(OC3O[C@H](CO)[C@@H](O)[C@H](O)[C@H]3O)c1C2=O (stereo partly specified)	0	12*	7	-4
CC(=O)OC(C=C(C)C)C/C(C)=C/COc1c2ccoc2cc2oc(=O)ccc12 (stereo unspecified)	13*	-63	-37	-8
C[C@@H]1ON(C)[C@H]2C[C@H]3c4[nH]c5c(-c6ccccc6F)cccc5c4CCN3C(=O)[C@@H]12	-1	-87	-72	x
O=C(Nc1ccc(F)cc1F)C1CCCN1S(=O)(=O)c1cccnc1 (stereo unspecified)	x	-1	1	x
Cc1cc2c(nc1C)CCCN2S(=O)(=O)c1ccc(F)cc1	0	-4	-1	x
O=C(Nc1nc2c(cc3c4c(cccc42)CC3)s1)c1ccccc1Cl	4.6*	-109	-90	-12
O=C(C[n+]1cc(-c2ccccc2)n2c1CCC2)Nc1nc(-c2ccc(F)cc2)cs1	-1	0	4	-2
CC(C)c1[nH]nc2c1C(c1ccccc1)N(Cc1ccccc1)C2=O (stereo unspecified)	2	-2	1	x
O=C(Cc1ccc(NC(=O)C2CCN(C(=O)C3CCCC3)CC2)cc1)Nc1cccc(C(=O)N2CCCC2)c1	0	-1	1	x
COc1ccc(C(=O)Oc2ccc(C(=S)N3CCOCC3)cc2)cc1	1	8	13*	-2
Cc1[nH]n(-c2ccc([N+](=O)[O-])cc2)c(=O)c1C=NCCN1CCN(C(=O)c2ccccc2)CC1	4.8*	0	9	-3
O=C1NC(=O)C(=CC=Cc2ccccc2)S1	4.6*	-33	-18	-7
CCOC(=O)c1nn(-c2ccc3c(c2)OCO3)cc1O	5.9*	-384	-303	3
COc1ccc(C(C(=O)NC2CCCCC2)N(C(=O)c2sc(C)nc2C)c2ccccc2)cc1 (stereo unspecified)	0	1	1	-2
Cc1cccc(OCC(=O)Nc2ccc3c(c2)OCO3)c1C	1	-1	1	-1
SMILES	MsrA inh	PLC-beta3 inh	PLC-gamma1 inh	MsrA act
CNC(=S)NCCN1CCOCC1	0	0	-1	-5
O=c1[nH]sc2ccccc12	0	-6	-1	13*
Cc1cccc(NC(=O)CCSc2ccccc2)c1C	1	0	-2	-12
CCCCCCCCN1C(=O)[C@H](CC(=O)NCc2cccs2)C[C@@]2(C(=O)OC)CCCCC=C12	0	2	1	-3
CC(=O)c1c(OC(=O)c2ccco2)c2ccccc2n1C	4.6*	-20	-17	-2
Cc1ccc(-c2cc(C(=O)N/N=C/C=C/c3ccccc3)n[nH]2)s1	4.6*	-3	-3	-7
